Coupling enz: counter-screen for Giardia aldolase inhibitors: coupling enzyme system. coupling enzyme system counterscreen, AmpLite Red fluorescence. activity change, negative = inhibition, % at 58.2 µM, hits read low. actives 0.67% (n = 290,000). AID 2472; in the data active = activity change below about -30%
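Fluorescence at 525 nm excitation and 598 nm emission measured inhibition of the coupled detection system without aldolase. Compounds (at 57.5 uM final) were preincubated 10 min at room temperature with coupling enzyme reagent before a 20 min substrate/AmpLite Red step.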
Gal4-VP16 FLuc: Gal4-VP16 reporter inhibition counter-screen; Drosophila S2 Gal4-VP16 UAS-luciferase, luminescence, 20 h; Potency, µM (series often up to 53.6 µM), inactives show top-dose activity, negative = inhibition, hits mostly inhibitors; actives 3.5% (n = 310,000);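 note: Gal4-VP16 expression switched on by copper sulfate through the metallothionein promoter; potency is the fitted concentration of half-maximal effect; nearly all actives have a fitted effect of over 50% in size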
ELG1 DNA repair: inhibitors of ELG1-dependent DNA repair in HEK293T cells; HEK293T ELG1-luciferase reporter, luminescence, 16 h; DNA damage induced by 5-fluorouridine; Potency, µM (top dose mostly 46.1 µM), without a hit: at the highest dose activity change, negative = inhibition, usual class: inhibitors; actives 2.3% (n = 330,000); note: potency is the fitted concentration of half-maximal effect; nearly all actives have a fitted effect of over 55% in size
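DMSO vehicle served as the neutral condition. Each well held 2,000 cells given 5-fluorouridine plus compound; after 16 hr at 37 °C/5% CO2, ONE-Glo was added and luciferase measured 30 min later.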
TSHR antag: human thyrotropin receptor antagonism; TSHR-expressing cells, TSH-stimulated cAMP HTRF, 2 h; active compounds read low; activity change, negative = inhibition, % at 11.5 µM; actives 0.2% (n = 330,000); AID 504810;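 active = activity change below a set negative limit, meaning inhibition stronger than a set level, cut at about -70% in these data; inconclusive = activity change between two set negative limits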
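Freshly harvested TSHR cells receive pin-tooled compound, then EC80 TSH at 4nM final. After 2 hours at 37 deg C, antibody in lysis buffer and cAMP-d2 are added; 30 minutes at ambient temperature precede the HTRF read.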
RORg inh: ROR gamma (mouse) transcription inhibition. AID 2551. Potency, µM (highest dose often 53.6 µM), for inactives: at the highest dose activity change, negative = inhibition, most hits filed as inhibitors. actives 5.4% (n = 310,000). Drosophila S2 Gal4-RORgamma UAS-luciferase reporter, 20 h; note: potency is the fitted concentration of half-maximal effect; nearly all actives have a fitted effect of over 60% in size
Target sequence (P51450 whole entry, looked up, the tested form may be a part): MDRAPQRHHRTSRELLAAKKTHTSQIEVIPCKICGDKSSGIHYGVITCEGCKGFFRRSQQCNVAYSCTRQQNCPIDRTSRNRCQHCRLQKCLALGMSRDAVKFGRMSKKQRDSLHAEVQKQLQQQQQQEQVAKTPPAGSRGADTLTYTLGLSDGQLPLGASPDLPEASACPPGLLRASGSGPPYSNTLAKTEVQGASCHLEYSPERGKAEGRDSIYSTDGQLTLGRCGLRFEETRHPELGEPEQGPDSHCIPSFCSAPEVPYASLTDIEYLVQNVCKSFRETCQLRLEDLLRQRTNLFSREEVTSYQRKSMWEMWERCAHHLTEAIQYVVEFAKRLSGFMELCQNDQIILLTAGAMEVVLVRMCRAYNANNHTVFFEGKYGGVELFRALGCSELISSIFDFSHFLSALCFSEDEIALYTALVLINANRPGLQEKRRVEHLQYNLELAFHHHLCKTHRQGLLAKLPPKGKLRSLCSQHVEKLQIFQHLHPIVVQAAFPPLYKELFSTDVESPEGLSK
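Drosophila Schneider cells stably carrying a metallothionein-driven Gal4 DBD–ROR gamma fusion and a UAS-Photinus luciferase reporter were exposed to compound for 1 hr, then induced with copper sulfate (700 uM final) for 20 hr at ambient temperature before luminescence reading.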
* hit, by the source's call; ! = not confirmed by another sample; [ ] = dose if it differs, or a comment. The list is not random: actives were taken first. Their share in the collection is about 8%. Unless noted, calls come from the whole dose curve; as a rule, active = well fitted curve in the direction sought with a large enough effect; inconclusive = small, poorly fitted or top-dose-only effect, or another doubt; inactive = no such curve, though single readings can be large; an effect the other way counts as inactive or inconclusive. % is set by controls: 0 for no effect and ±100 for the full control effect.

CC(C)c1cc2c(c(O)c1O)[C@@]1(C(=O)O)CCCC(C)(C)[C@@H]1CC2 was read as Coupling enz -43*, Gal4-VP16 FLuc inconclusive and RORg inh inconclusive.
For Cc1ccc(C(=O)n2c(N)nc3ccccc32)cc1 the results were Coupling enz -1, Gal4-VP16 FLuc 6.3µM*, ELG1 DNA repair inconclusive, TSHR antag -3 and RORg inh 1.6µM*.
For Nc1c2c(nc3ccccc13)CCCC2=O the results were Coupling enz -3, Gal4-VP16 FLuc -23%, ELG1 DNA repair inconclusive, TSHR antag 12 and RORg inh -36%.
Nc1c([N+](=O)[O-])ccc(Oc2ccccc2)c1Cl was read as Coupling enz -7, Gal4-VP16 FLuc 4% and RORg inh 15%.
Screening N[C@H](CCP(=O)(O)O)C(=O)O returned Coupling enz 4, Gal4-VP16 FLuc 7% and RORg inh 26%.
`COC(=O)[C@@]1(O)C[C@@H]2O[C@@]1(C)n1c3ccccc3c3c4c(c5c6ccccc6n2c5c31)C(=O)NC4` gave Coupling enz -1, Gal4-VP16 FLuc inconclusive and RORg inh -17%.
For C(=NC1CCCCC1)=NC1CCCCC1 the results were Gal4-VP16 FLuc 2.2µM* and RORg inh inconclusive.
For COC1=CC(=O)[C@]2(C=C1OC)OC[C@@H]1Oc3c(ccc4c3C=CC(C)(C)O4)C(=O)[C@@H]12 the results were ELG1 DNA repair 1.2µM* and TSHR antag -45.
For CCCCCCCCCCCCCCCCOC[C@@H](O)COP(=O)([O-])OCC[N+](C)(C)C the results were Coupling enz 2, Gal4-VP16 FLuc 4% and RORg inh 1%.
`CN(CC1COc2ccccc2O1)c1nc(-c2cccnc2)nc2ccccc12` (stereo not given) gave Coupling enz 1, Gal4-VP16 FLuc 3%, ELG1 DNA repair 16µM*, TSHR antag 18 and RORg inh inconclusive.
Screening COC[C@H]1OC(=O)c2coc3c2[C@@]1(C)C1=C(C3=O)[C@H]2CCC(=O)[C@@]2(C)C[C@H]1OC(C)=O returned Coupling enz -27, Gal4-VP16 FLuc inconclusive and RORg inh inconclusive.
`CCCCOCC1CO1` (stereo not given) gave Gal4-VP16 FLuc 7% and RORg inh 1%.
For Cc1c2ccncc2c(C)c2c1[nH]c1ccccc12 the results were Coupling enz -30*!, Gal4-VP16 FLuc 5.6µM*, ELG1 DNA repair inconclusive, TSHR antag -10 and RORg inh 10µM*.
For c1ccc2cc3c(cc2c1)-c1cccc2cccc-3c12 the results were Gal4-VP16 FLuc 3% and RORg inh -17%.
For CCC(C)NC(=O)c1c(N)n(CC2CCCO2)c2nc3ccccc3nc12 (stereo not given) the results were Coupling enz -40*, Gal4-VP16 FLuc -15%, ELG1 DNA repair 21µM*, TSHR antag -4 and RORg inh 13%[10 µM].
`COC(=O)[C@@H]1C[C@H]1[C@@H](NP(=O)(c1ccccc1)c1ccccc1)c1ccccc1` gave Coupling enz 6, Gal4-VP16 FLuc inconclusive, ELG1 DNA repair inconclusive, TSHR antag 5 and RORg inh 10µM*.
`CC[C@]1(O)CC(O[C@@H]2CC(N(C)C)C(O)C(C)O2)c2c(cc3c(c2O)C(=O)c2c(O)cccc2C3=O)C1C(=O)OC` (stereo not given in full) gave Coupling enz -25, Gal4-VP16 FLuc 4.5µM* and RORg inh 2.2µM*.
Screening C/C=C(\C)C(=O)N[C@@H](c1ccccc1)[C@@H](O)C(=O)O[C@H]1C[C@@]2(O)[C@@H](OC(=O)c3ccccc3)C3[C@](C)(C(=O)[C@H](OC(C)=O)C(=C1C)C2(C)C)[C@H](O)C[C@H]1OC[C@@]31OC(C)=O (stereo not given in full) returned Coupling enz -4, Gal4-VP16 FLuc 35µM*, ELG1 DNA repair inconclusive, TSHR antag 12 and RORg inh inconclusive.
Screening O=S(=O)(c1ccc(Cl)cc1)c1cc(Cl)c(Cl)cc1Cl returned Coupling enz -4, Gal4-VP16 FLuc -1% and RORg inh -1%.
For OC12C3C4CC5C6C4C1C6C(C53)N2CCc1cccc(F)c1 (stereo not given) the results were Coupling enz -3, Gal4-VP16 FLuc 0% and RORg inh -2%.
Screening COc1ccccc1C1=NCc2nnc(C)n2-c2ccc(Cl)cc21 returned Coupling enz 5, Gal4-VP16 FLuc -3%, ELG1 DNA repair inconclusive, TSHR antag -7 and RORg inh -31%.
Cn1c(NN=O)nc2ccccc21 was read as Coupling enz -11, Gal4-VP16 FLuc inconclusive, ELG1 DNA repair inconclusive, TSHR antag -4 and RORg inh 0.035µM*.
For C[C@H]1O[C@@H](OC2CC[C@]3(C=O)[C@H]4CC[C@]5(C)[C@@H](C6=CC(=O)OC6)CC[C@]5(O)[C@@H]4CC[C@]3(O)C2)CC2OC(C)(C)OC21 (stereo not given in full) the results were Coupling enz 1, Gal4-VP16 FLuc -1%, ELG1 DNA repair inconclusive, TSHR antag -74* and RORg inh 16µM*.
For CC(C)(O)[C@@H]1[C@H]2OC(=O)[C@@H]1[C@]1(O)C[C@H]3O[C@]34C(=O)O[C@H]2[C@@]14C (tested in a mixture with another compound) the results were Coupling enz 5, Gal4-VP16 FLuc 2% and RORg inh 11%.
Screening CC[C@@]1(O)C(=O)OCc2c1cc1n(c2=O)Cc2cc3cc(O)ccc3nc2-1 returned Coupling enz -1, Gal4-VP16 FLuc inconclusive and RORg inh inconclusive.
Cc1ccccc1-n1c(/C=C/c2ccccn2)nc2ccccc2c1=O was read as Coupling enz -3, Gal4-VP16 FLuc -6%, ELG1 DNA repair inconclusive, TSHR antag -4 and RORg inh 17%.
CC(C)(C)c1cc(C=C(C#N)C#N)cc(C(C)(C)C)c1O was read as ELG1 DNA repair -29% and TSHR antag -81*.
CCOC(=O)c1ccc(NC(=O)C2C3C=CC(O3)C2C(=O)O)cc1 (stereo not given) was read as Coupling enz 4, Gal4-VP16 FLuc 1%, ELG1 DNA repair inconclusive, TSHR antag -5 and RORg inh 9%.
`CN1C2CCC1/C(=C/c1ccccn1)C(=O)/C2=C\c1ccccn1` gave Coupling enz 4, Gal4-VP16 FLuc 2.5µM*, ELG1 DNA repair 1.8µM*, TSHR antag 6 and RORg inh 2.8µM*.
For O=P(Oc1ccccc1)(Oc1ccccc1)C(Nc1ccccc1)c1ccccc1 (stereo not given) the results were Coupling enz -1, Gal4-VP16 FLuc -12%, ELG1 DNA repair 21µM*, TSHR antag -8 and RORg inh 15%.

Screens deposited in PubChem by National Center for Advancing Translational Sciences (NCATS).
